# Bioassay records from PubChem BioAssay.
# iPSC survival up: enhancers of human iPSC single-cell survival; survival enhancement, % at 20 µM; hiPSC single-cell survival, ATPlite luminescence; 100% = ROCK inhibitor wells, 0% = DMSO; actives 0.044% (n = 360,000); AID 602274; in the data active = survival enhancement above about 18%;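 also: cells exposed to compounds for 16 hours before the ATP read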
# Myeloid diff 2: compounds promoting myeloid differentiation. calls only at 10 µM. actives 1% (n = 360,000). ER-HoxA9 myeloid progenitors, lysozyme-GFP differentiation, flow cytometry;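 active = normalized GFP-positive differentiation at or above the plate's own cutoff, the solvent-only control mean plus 3 SD; inconclusive = no clear call, values can overlap the other calls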;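 also: cells exposed to compound for four days before flow analysis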
# Cardio protect: myocardial damage modulation in H9c2 cells. H9c2 cardiomyocytes, H2O2 injury protection, ATPLite, 2 h. protection from H2O2 cell death, % at 20 µM. actives 0.63% (n = 360,000). AID 588492;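 active = compounds giving at least 50% protection of heart cells from peroxide-induced death in the single-dose screen, raw or plate-pattern-corrected value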;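 also: 0% = DMSO wells with peroxide and 100% = DMSO wells without peroxide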
# MIN6 prolif: inducers of beta-cell replication in MIN6 cells. proliferation, % at 10 µM. AID 2380. MIN6 cells proliferation, ATPlite luminescence, 48 h; cells starved in 0.2% serum; 100% = growth in 10% serum. actives 0.29% (n = 330,000);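 active = compounds whose signal lies at least 3.5 SD above the mean of all wells on their plate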;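 also: 0% = DMSO-treated cells in low-serum medium and 100% = 10% serum control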
# ABCB6 inh 2: inhibitors of human ABC transporter ABCB6; Q9NP58; K562-ABCB6 porphyrin accumulation, flow cytometry, 1 h; stronger effect = lower value; fluorescence ratio to DMSO, % at 10 µM; actives 0.19% (n = 360,000);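 active = fluorescence ratio to DMSO below 75%, the collection mean minus 3 SD; inconclusive = too few cells collected in the well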;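 also: signal is porphyrin accumulated inside mitochondria; 100% equals median channel fluorescence of DMSO control wells; lower ratio means ABCB6 inhibition with less porphyrin fluorescence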
# Target sequence (Q9NP58 whole entry, looked up): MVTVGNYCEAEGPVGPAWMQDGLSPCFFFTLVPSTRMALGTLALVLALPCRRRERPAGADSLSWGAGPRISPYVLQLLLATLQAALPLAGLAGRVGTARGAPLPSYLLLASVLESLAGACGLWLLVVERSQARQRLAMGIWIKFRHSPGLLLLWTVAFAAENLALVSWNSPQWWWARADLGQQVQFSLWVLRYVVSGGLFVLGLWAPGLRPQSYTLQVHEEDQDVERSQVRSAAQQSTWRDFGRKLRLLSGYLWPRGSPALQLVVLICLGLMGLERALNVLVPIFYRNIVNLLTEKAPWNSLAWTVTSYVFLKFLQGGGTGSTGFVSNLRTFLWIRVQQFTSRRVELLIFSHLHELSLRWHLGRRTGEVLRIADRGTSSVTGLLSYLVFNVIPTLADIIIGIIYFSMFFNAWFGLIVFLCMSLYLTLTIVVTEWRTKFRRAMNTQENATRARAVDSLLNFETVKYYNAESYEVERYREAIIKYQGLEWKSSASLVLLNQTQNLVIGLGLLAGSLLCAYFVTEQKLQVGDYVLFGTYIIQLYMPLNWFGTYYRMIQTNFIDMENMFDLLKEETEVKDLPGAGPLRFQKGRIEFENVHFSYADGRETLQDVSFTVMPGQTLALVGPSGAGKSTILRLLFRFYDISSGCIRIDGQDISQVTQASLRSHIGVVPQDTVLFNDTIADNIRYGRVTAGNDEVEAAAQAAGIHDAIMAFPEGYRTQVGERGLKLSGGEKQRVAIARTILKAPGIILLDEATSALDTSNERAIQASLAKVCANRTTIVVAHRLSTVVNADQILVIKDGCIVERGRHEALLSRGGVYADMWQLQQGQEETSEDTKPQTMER
# * hit, by the source's call; i = inactive; u = inconclusive; x = not tested or not shown; + = active, no number; ! = not active in a repeat. In the library only some 2.2% were active in any assay of this set; here they are far more common.
SMILES,iPSC survival up,Myeloid diff 2,Cardio protect,MIN6 prolif,ABCB6 inh 2
COc1ccc(C(=O)Nc2ccc3c(c2)nc(CCNC(C)=O)n3C)cc1,-2,i,-8,-5,103
Cc1ccccc1S(=O)(=O)Cc1ccc(C(=O)NCCN(C)Cc2ccccc2)o1,0,+,16,-2,95
CC(=O)c1c(N2CCCC2)[nH]c(-c2ccccc2)nc1=S,2,x,-4,-3,95
COC(=O)c1c(C(=O)OC)c2c(-c3ccccc3)cc3cccc1n32,1,i,19,x,96
O=C(Nc1ccc([N+](=O)[O-])cc1)c1cc(Cl)sc1Cl,0,+,-6,-4,93
COc1cc(C[C@H](C)[C@H](C)Cc2ccc3c(c2)OCO3)ccc1O,0,i,-8,-9,96
CSc1ccc(CN2CCC(C)(Oc3ccc4ccccc4c3)C2)cc1 (centres undefined),-4,+,-14,x,97
CN(N)c1nc(C(F)(F)F)nc2ccccc12,1,+,0,-1,88
COc1ccc(CC(=O)N2N=C(c3ccncc3)CC2(O)C(F)(F)F)cc1 (centres undefined),29*,i,0,-4,97
CC(C)/C=C/CN1CCC(Oc2ccc(C(=O)N3CCCC3)cc2)CC1,-1,i,2,-3,106
N/C(=N\NC(=O)c1sccc1OCc1ccc(Cl)cc1Cl)c1ccccn1,-3,i,55*,-4,101
COc1cc(/C=N/NC(=O)c2cc(-c3c(C)nn(-c4ccccc4)c3C)n[nH]2)ccc1O,-1,i,51*,-4,107
O=C(COc1ccc(Cl)cc1)NCc1n[nH]c(=O)c2ccccc12,0,i,81*,3,99
Cc1cc(N)n(-c2ccc3ccccc3c2)n1,2,+,-4,-3,99
Cc1ccc(O)c([C@H](CCN(C(C)C)C(C)C)c2ccccc2)c1,-2,+!,0,-6,98
O=C(CCC(=O)n1ncc2ccccc21)N1CCCCC1,5,+,4,4,104
O=C(Nc1ccc(N2CCN(C(=O)c3cccs3)CC2)cc1)c1ccccc1Cl,0,i,0,-3,102
CCn1c(SCC(=O)c2c[nH]c3ccccc23)nc2cc(S(=O)(=O)N3CCOCC3)ccc21,2,+,-2,0,116
Cc1ccc2ccc(C(Nc3cccc(C(F)(F)F)c3)c3cccnc3)c(O)c2n1 (centres undefined),-3,i,84*,1,93
Cc1cc(C)c2cc3c(N)c(C(=O)N4CCc5ccccc5C4)sc3nc2c1,3,i,49*,-3,106
Cc1ccc(S(=O)(=O)NCC(=O)N(c2ccccc2)C(C(=O)NCc2ccccc2)c2ccco2)cc1 (centres undefined),-2,i,58*,-2,99
CC(C)CCn1nnnc1CN1CCN(C(c2ccccc2)c2ccccc2)CC1,0,+,-1,-6,171
N/C(=N\OC(=O)COc1ccc(Br)cc1)c1ccncc1,-1,i,-3,0,98
Cn1c(=O)c2ncn(CC(=O)Nc3ccc4c5c(cccc35)CC4)c2n(C)c1=O,-1,+,-1,-1,128
O=C(Cc1n[nH]c(=O)c2ccccc12)NCc1ccccn1,0,i,54*,-1,99
SMILES,iPSC survival up,Myeloid diff 2,Cardio protect,MIN6 prolif,ABCB6 inh 2
CCCc1ccc(-c2cc(NC(=O)CSc3n[nH]c(N)n3)n(-c3ccccc3)n2)cc1,1,i,-2,-6,100
COc1ccc2nc(NC(=O)c3ccc(F)cc3)sc2c1,0,i,-4,-1,97
O=C(NCCN1CCOCC1)c1ccc2c(c1)N(Cc1ccccc1F)C(=O)c1ccccc1S2,0,+,8,-4,104
CCCCN(C(=O)C1CCN(C(=O)c2ccccc2C)CC1)c1c(N)n(CCCC)c(=O)[nH]c1=O,0,+,6,-2,92
CCCCN(CCCC)NC(=O)c1ccccc1,-1,i,1,4,97
CCOC(=O)/C(=C/C=C1\Sc2cc(OCC)c(OCC)cc2N1CC)C(C)=O,1,+,31,-4,153
CCOCCn1c(CN2CCN(C(c3ccccc3)c3ccccc3)CC2)nc2c1c(=O)n(C)c(=O)n2C,0,i,14,-6,98
O=C(COc1ccccc1)Nc1nc(-c2ccncc2)cs1,34*,u,-2,0,100
COc1ccc2cc1Oc1ccc(cc1)CC1c3c(cc(OC)c4c3Oc3cc5c(cc3O4)CCNC5C2)CCN1C (centres undefined),-6,+,-18,-6,102
CCc1nnc(NC(=O)c2ccc3c(c2)C(=O)N(C(C)(C)C)C3=O)s1,-2,i,-14,-2,96
CCOC(Cn1c(-c2ccc(OC)cc2)nc2ccccc21)OCC,-2,i,-8,3,102
O=[N+]([O-])c1ccc(Nc2ccccc2O)c([N+](=O)[O-])c1,1,+,-7,x,104
CCn1nc(C)c(/C=N/NC(=O)Cn2nnc(N)n2)c1C,0,+,-1,-2,99
FC(F)(F)c1ccc(NC(=S)NC2CCCCC2)cc1,0,+,-22,-6,100
CCOc1oc(-c2ccc(OC)cc2)nc1C(F)(F)F,1,i,-5,-4,92
Cc1c(C(=O)N/N=C/c2ccc(-c3ccccc3[N+](=O)[O-])o2)sc(N)c1C#N,-1,i,27,x,95
CC(C)(C)C(=O)Nc1ccc(N2CCN(C(=O)c3cccs3)CC2)cc1,-1,+,1,x,128
O=c1ccc2cc(S(=O)(=O)N3CCN(c4ccccc4)CC3)ccc2[nH]1,1,i,0,0,97
Cn1c(=O)c(NCCc2ccccc2)c2c3c(cccc31)C(=O)c1ccccc1-2,-1,+,46,-6,i
CCCC(=O)Nc1cc(C(=O)O)ccc1S(=O)(=O)c1ccc(C)cc1,-2,i,0,-2,101
CC(=O)Nc1ccc(S(=O)(=O)N2CCC(C(=O)NCCC(=O)NCc3ccncc3)CC2)cc1,0,i,0,0,104
O=C1N[C@H]2CC=C[C@H]2N(Cc2cccs2)c2ccccc21,6,i,3,x,104
O=C(COc1cccnc1[N+](=O)[O-])N1CCc2ccccc2C1,0,i,4,-2,92
COc1ccc(S(=O)(=O)N2CCOC23CCN(C(=O)c2ccccc2Br)CC3)cc1,0,i,-1,-3,100
CC(=O)C1=C(C)NC(SCC(N)=O)=C(C#N)C1c1sccc1C (centres undefined),3,i,4,-2,103
Cc1nc(N)[nH]c(=O)c1CCC(=O)OCC(C)C,3,i,3,-2,93
CC(C)(C)C(=O)NC(=S)NNC(=O)c1ccc(-c2ccccc2)cc1,-1,+,30,-6,98
